This assay can be described thus: TO-PRO-1 dye complex inhibitors on d(CAG) DNA, dose response, counter-screen, biochemical, fluorescence, late stage (AID 720649). The settings on record: d(CAG) DNA duplex TO-PRO-1 dye displacement. A general note: Counterscreens check selectivity or assay interference.

The list shows a part of the results. The source made the active and inactive calls. How the calls were made is not given here.

Among the data in PubChem BioAssay AID720649 (The Scripps Research Institute Molecular Screening Center, 2013) are IC50 values, retold here.

By IC50 is commonly meant the midpoint of a concentration-inhibition curve.

Turning to `Cc1noc(NS(=O)(=O)c2ccc(NC(=O)c3oc4ccc(F)cc4c3C)cc2)c1C`, the IC50 was 4.19 µM (active).
